Compound activity from PubChem.
G9a block: G9a (human) methyltransferase inhibition. Potency, µM (top dose mostly 102 µM), actives largely listed as inhibitors. AID 504332. 350,000 tested, 8.8% active. G9a H3K9 monomethylation, AlphaScreen, 2 h; note: nearly all actives have a fitted effect of over 75% in size
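Chemiluminescent proximity detection of H3K9 monomethylation, read after 10 min bead incubation in the dark. Reaction: 20 nM G9a, 500 nM biotin-H3K9 peptide, 20 uM SAM cofactor, 2 h, room temperature, following 15 min enzyme-compound preincubation.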
BAZ2B inh: blocks human BAZ2B; AlphaScreen BAZ2B-H3K14Ac peptide displacement; Potency, µM (titrated, usually from 114 µM), hits mostly inhibitors; 360,000 tested, 4.4% active; note: nearly all actives have a fitted effect of over 60% in size
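AlphaScreen displacement: compounds (up to 110uM) incubated 30 min at room temperature with a preformed 50 nM BAZ2B/50 nM biotinylated H3K14Ac peptide complex in PBS pH 7.4 with Tween-20. Donor and acceptor beads at 10 ug/mL final added, 20 min light-protected before reading.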
JMJD2A Tudor: blocks the human JMJD2A Tudor domain; AlphaScreen JMJD2A-Tudor / H3K4me3 peptide binding; Potency, µM (doses to about 114 µM), usual class: inhibitors; 390,000 tested, 4.4% active; note: nearly all actives have a fitted effect of over 50% in size
Target sequence (O75164 whole entry, looked up, the tested form may be a part): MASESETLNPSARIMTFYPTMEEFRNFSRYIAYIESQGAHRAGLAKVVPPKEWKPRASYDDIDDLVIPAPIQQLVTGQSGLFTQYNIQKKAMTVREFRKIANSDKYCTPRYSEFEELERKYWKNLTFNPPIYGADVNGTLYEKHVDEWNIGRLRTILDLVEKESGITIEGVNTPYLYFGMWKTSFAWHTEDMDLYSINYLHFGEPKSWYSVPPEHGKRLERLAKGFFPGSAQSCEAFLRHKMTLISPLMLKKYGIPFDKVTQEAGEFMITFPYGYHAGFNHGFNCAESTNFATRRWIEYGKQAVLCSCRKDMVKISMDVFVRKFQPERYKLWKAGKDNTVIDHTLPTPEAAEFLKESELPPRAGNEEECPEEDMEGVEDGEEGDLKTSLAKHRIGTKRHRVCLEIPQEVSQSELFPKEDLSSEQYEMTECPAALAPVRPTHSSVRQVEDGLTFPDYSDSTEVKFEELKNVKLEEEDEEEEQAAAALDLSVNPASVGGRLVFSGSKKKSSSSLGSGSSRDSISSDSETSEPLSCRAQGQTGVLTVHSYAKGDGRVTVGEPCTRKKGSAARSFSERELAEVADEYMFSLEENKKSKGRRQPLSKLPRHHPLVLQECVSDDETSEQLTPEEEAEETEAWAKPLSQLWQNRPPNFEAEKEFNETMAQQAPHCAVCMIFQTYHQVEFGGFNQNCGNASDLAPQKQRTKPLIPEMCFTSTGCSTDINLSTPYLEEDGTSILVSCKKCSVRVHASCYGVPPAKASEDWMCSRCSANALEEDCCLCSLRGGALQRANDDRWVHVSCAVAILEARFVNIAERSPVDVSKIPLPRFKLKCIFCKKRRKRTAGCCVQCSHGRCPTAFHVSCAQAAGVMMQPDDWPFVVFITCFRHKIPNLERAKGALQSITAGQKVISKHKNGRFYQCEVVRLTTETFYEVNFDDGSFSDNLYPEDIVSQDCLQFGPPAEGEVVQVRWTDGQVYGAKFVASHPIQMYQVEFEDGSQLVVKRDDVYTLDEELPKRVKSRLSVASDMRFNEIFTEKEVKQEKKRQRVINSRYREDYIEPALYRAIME
L3MBTL1 inh: L3MBTL1 (human) inhibition; Q9Y468; AlphaScreen L3MBTL1–H3K9me1 peptide binding; Potency, µM (series often up to 57.1 µM), actives largely listed as inhibitors; 230,000 tested, 0.66% active; note: nearly all actives have a fitted effect of over 60% in size
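L3MBTL1 (50 nM) pre-complexed 30 min with biotinylated H3(1-15)K9me1 peptide (75 nM), then compounds added for 30 min at room temperature; AlphaScreen streptavidin donor/nickel chelate acceptor beads (10 ug/mL final) read after 30 min dark incubation.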
HP1b binding inh: HP1-beta chromodomain-methylated histone interaction inhibition. P83916. AlphaScreen HP1-beta / biotin-H3K9me3 peptide binding. Potency, µM (top dose mostly 114 µM), most hits filed as inhibitors. 390,000 tested, 0.56% active. AID 540317; note: nearly all actives have a fitted effect of over 70% in size
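Compound inhibition of the preformed complex between 50 nM HP1-beta and 50 nM biotinylated H3K9me3 peptide was read by AlphaScreen. Buffer was PBS pH 7.4 with 0.01% Tween-20. Incubations ran 30 min at room temperature, with 10 ug/mL donor/acceptor beads.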
Sfp PPTase inh: inhibitors of Bacillus subtilis Sfp phosphopantetheinyl transferase | 310,000 tested, 3.5% active | Q9F4F7 | AID 1490 | Potency, µM, actives largely listed as inhibitors | Biochemical Sfp PPTase activity, qHTS;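 note: the enzyme is Sfp with the accession as filed and its product quenches rhodamine fluorescence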
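Step 1, compound plus 15 nM Sfp-PPTase, 15 min, room temperature. Step 2, add rhodamine-CoA (5 uM) and BHQ-2-YbbR (12.5 uM). Step 3, read 525/598 nm fluorescence at 0 and 30 min.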
Hits are given with their value; - = inactive; ? = inconclusive; . = not tested or not shown; [ ] = another dose, or the depositor's remark. A selection: hits, their analogues and other compounds. The true share with any hit is near 12%. Calls come from the whole dose curve; as a rule, active = well fitted curve in the direction sought with a large enough effect; inconclusive = small, poorly fitted or top-dose-only effect, or another doubt; inactive = no such curve, though single readings can be large; an effect the other way counts as inactive or inconclusive.

SMILES	G9a block	BAZ2B inh	JMJD2A Tudor	L3MBTL1 inh	HP1b binding inh	Sfp PPTase inh
Cc1nc2nc(C)n(CCN3CCOCC3)c(=O)c2c(-c2cccc([N+](=O)[O-])c2)c1C(=O)CCCCCCCCCCN1CCC(c2ccccc2)(c2ccccc2)CC1	.	.	25.1µM	.	39.8µM	.
c1coc(CNc2nc(-c3cccs3)nc3ccccc23)c1	.	.	-	.	.	.
CCOc1ccc(C(=O)Nc2c(C)nc(Nc3ccccc3)nc2Nc2ccccc2)cc1OCC	-	-	-	.	-	.
c1ccc(-c2sc3ccccc3c2-c2ccc(OCCN3CCCC3)cc2)cc1	.	.	50.1µM	-	-	.
COc1ccccc1NC(=O)n1ncc2c(C)cccc21	-	-	-	.	-	.
COc1ccc(/C=C2\CCC(C3CCCC3)C2=O)c(OC)c1OC (centres undefined)	-[2.33 µM]	-	-	.	-	-
COc1ccc(N2CCN(C(=O)c3ccc4c(c3)NC(=O)C(CSCc3c(F)cccc3Cl)N4)CC2)cc1 (centres undefined)	32µM	-	.	.	.	-
COc1ccc(C2c3[nH]c4ccccc4c3CCN2CCCn2cccn2)c(C)c1C (centres undefined)	40µM	?	?	?	-	-
O=C(/C=C/c1ccco1)NCCc1ccc(F)cc1	40µM	79µM	-	.	?	-
O=C(CSc1nc2ccccc2s1)NCCOc1ccc(Cl)cc1	-[12.7 µM]	-	-	-	-	-
C=CCn1c(O)c(N=NC(=O)CNC(=O)/C=C/c2ccc(OC)cc2)c2ccccc21	.	-	-	-	-	-
COc1ccc(NC(=O)CN(C)S(=O)(=O)c2ccc(C(=O)N3CCOCC3)s2)cc1	-	-	-	.	-	.
CC1CCN(CCCCOc2ccccc2[N+](=O)[O-])CC1	?	?	4.47µM	-	?	-
Cc1ccc(-c2ccc(=O)n(CC(=O)Nc3ccc(C(C)C)cc3)n2)cc1	-	-	-	.	-	.
COc1ccc(CC(=O)NCCS(=O)(=O)N2CCN(c3ccccc3)CC2)cc1	44.7µM	-	-	-	-	.
O=C1CSC(=S)N1/N=C/c1ccc(Cl)c([N+](=O)[O-])c1	.	35µM	.	?	.	-
Cc1cccc(NC(=O)c2c(NC(=O)C(F)(F)F)sc3c2CCCCC3)c1	?	-	?	.	-	.
O=C(NC1CCCC1)C(c1cccnc1)N(C(=O)c1csnn1)c1ccccc1Cl (centres undefined)	-	-	50µM	.	-	-
CCCCC(=O)c1ccc(OC(=O)c2ccc([N+](=O)[O-])cc2)cc1	.	.	50.1µM	.	?	.
CN(C)c1ccc(/C=C(\NC(=O)c2ccccc2)C(=O)NCCN2CCOCC2)cc1	71µM	-	-	.	-	-
CS(=O)(=O)Nc1cccc(C2=NN(S(=O)(=O)c3ccc(F)cc3)C(c3cccs3)C2)c1 (centres undefined)	-	-	79.4µM	-	-	-
COc1cc(SC#N)ccc1N=Cc1c(C)[nH]n(-c2ccc(C)cc2C)c1=O	13µM	-	-	.	-	-
COc1cc(/C=C2\CCC/C(=C\c3ccc(O)c(OC)c3)C2=O)ccc1O	45µM	?	28µM	.	?	-
O=C(NC1(O)C(=O)c2ccccc2C1=O)c1c(Cl)cccc1Cl	56µM	-	-	.	-	-
O=C(C1CCCCC1)N1CCCC(c2nc3c(nnn3Cc3ccccc3)c(=O)[nH]2)C1 (centres undefined)	-	-	-	-	-	-
SMILES	G9a block	BAZ2B inh	JMJD2A Tudor	L3MBTL1 inh	HP1b binding inh	Sfp PPTase inh
CCc1cccc(C)c1NC(=O)COCc1cc(-c2ccc3c(c2)OCO3)on1	-	-	-	.	-	.
Nc1c(C(=O)Nc2ccc(Br)cc2)sc2nc(-c3ccco3)ccc12	?	?	-	-	-	10µM
CC(=O)/C(N=Nc1c(C)n(C)n(-c2ccccc2)c1=O)=C(\C)O	-	?	-	-	-	-
CC(C)CCn1nnnc1C(c1ccc(F)cc1)N1CCN(C(=O)c2ccco2)CC1 (centres undefined)	50.1µM	-	-	-	-	-
CCN(C(=O)c1cc(S(=O)(=O)N2CCc3ccccc32)cn1C)c1cccc(C)c1	-	-	-	.	-	.
COc1cccc(Cn2c(=O)c(-c3ccc(F)cc3)nc3cnc(OC)nc32)c1	-[0.501 µM]	.	.	.	.	-
CC(=O)N1C(=O)c2cccc3cccc(c23)C(=O)N1C(C)=O	-[12.7 µM]	-	-	-[11.4 µM]	-	-
O=C1CCCN1CCCNC(=S)Nc1ccc(Cl)cc1Cl	-	-	-	-	-	-
Cc1nc2c(-c3ccccc3)c(C)nn2c(C)c1CCC(=O)N1CCN(c2ccccc2)CC1	-	-	-	.	-	.
O=C(CN1C(=O)NC2(CCCCC2)C1=O)Nc1ccc(N2CCCCC2)cc1	.	.	-	-	-	.
N/C(=N\OC(=O)c1csnn1)c1ccc(C(F)(F)F)cc1	17.8µM	-	-	-	-	56.2µM
C#CCOCCOCCOCCNc1nc(N2CCOCC2)nc(N2CCN(C(=O)[C@H](CCC(=O)O)n3cc(C(N)[C@H](C)CC)nn3)CC2)n1 (some centres undefined)	-[12.7 µM]	-	40µM	-	-	-
CC(=O)C(C)Oc1ccc2c3c(c(=O)oc2c1)CCCCC3 (centres undefined)	-[12.7 µM]	-	-	-	-	71µM
O=c1nc2c(O)cccn2c2c1c(=O)[nH]c1ccccc12	44.7µM	?	22.4µM	-	-	-
Cc1onc(-c2ccccc2Cl)c1C(=O)NCCn1c(C)cc2ccccc21	50.1µM	-	-	-	-	-
O=C1CC(c2ccccc2)Sc2ccccc2N1Cc1ccc(F)cc1 (centres undefined)	-	-	-	.	-	.
CCC(C)(C)NC(=O)Cn1c(-c2ccccc2)cc(C(C)=O)c1C	-	?	-	.	-	-
C#CCOCCOCCOCCNc1nc(N2CCN(C(=O)CCCCCCCCCCNC(=O)[C@@H](CCC(=O)O)n3cc(CCCCCN)nn3)CC2)nc(N2CCN(C(=O)CCCCCCCCCCNC(=O)[C@H](CO)n3cc(CCCCCN)nn3)CC2)n1	-[2.33 µM]	-	?	-	-	.
Brc1cccc(OCCn2ccnc2)c1	8.91µM	39.8µM	3.55µM	.	-	56.2µM
CC(C)c1ccc(NC(=O)c2ccc(=O)n(Cc3ccccc3)c2)cc1	-	-	-	.	-	.
COCCN(C(=O)CSc1nc2ccc(OC)cc2[nH]1)c1c(N)n(Cc2ccccc2)c(=O)[nH]c1=O	20µM	-	-	-	-	.
COc1cc(OC)c(Nc2nc3ccc(C)cc3n3nnnc23)cc1Cl	-	-	-	.	-	.
COc1ccc(C2=NN3C(C2)c2ccccc2OC3c2cccs2)cc1 (centres undefined)	39.8µM	?	-	-	-	-
O=C(O)C1CCN(S(=O)(=O)c2cccc3nonc23)CC1	-	-	-	.	-	-
Nc1cc([N+](=O)[O-])ccc1Nc1ccccc1	40µM	?	?	-	-	-
SMILES	G9a block	BAZ2B inh	JMJD2A Tudor	L3MBTL1 inh	HP1b binding inh	Sfp PPTase inh
CC(CNC(=O)CN(C)CC(=O)Nc1ccccc1Br)c1ccccc1 (centres undefined)	45µM	-	-	-	-	.
CC(C)(C)c1ccc(C(=O)/C(C#N)=C/c2cccs2)cc1	?	50.1µM	?	-	?	-
Cc1cccc(NC(=O)Cn2cc(C(=O)c3ccco3)c3ccccc32)c1C	-	?	-	.	-	.
O=C(COC(=O)/C=C/c1ccc(F)cc1)Nc1cccc(S(=O)(=O)N2CCCC2)c1	-	-	-	-	-	-
NNC(=O)CSc1cccc2cccnc12	-	-	-	-	-	-
N#Cc1c(NC(=S)NC(=O)Cc2cccs2)sc2c1CCCCC2	-	50µM	?	-	-	-
CC(c1ccco1)N(C)c1ncnc2ccc(-c3ccc4c(c3)OCO4)cc12 (centres undefined)	.	.	-	.	.	.
CC1=C[C@@H](O)CC(C)(C)[C@@H]1/C=C/C(C)=C/C=C/C(C)=C/C=C/C=C(C)/C=C/C=C(C)/C=C/C1=C(C)C[C@H](O)CC1(C)C	?	.	.	.	.	50.1µM
OCC1(Cc2ccccc2)CCCN(Cc2ccc(-c3ccco3)cc2)C1 (centres undefined)	.	45µM	?	-	-	-
CC(=O)NC(=S)Nc1ccc(NC(=S)NC(=O)/C=C/c2ccco2)cc1	40µM	?	?	.	-	-
Clc1ccc(-c2csc(Nc3cccnc3)n2)cc1	?	-	-	-	-	-
COc1ccc(-c2nc3nc(C)cc(Nc4ccc(C(C)=O)cc4)n3n2)cc1	-	-	-	.	-	.
